A selection: hits, their analogues and other compounds. The true share with any hit is near 1.3%.
IL2 activator – activators of IL-2; IL-2 activation reporter assay, cell-based qHTS; stimulated with anti-CD3/CD4/CD28 beads; in transgenic mouse T cells; activation, % (series mostly up to about 46 µM); 360,000 tested, 0.065% active
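Unstimulated transgenic mouse T cells; 60-min compound exposure; bead-based TCR/CD4/CD28 stimulation; 18 h culture, 37 degrees C; dual fluorescence (EGFP, DsRed) plate cytometry.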
TRPML1 blocker – inhibitors of human TRPML1 channel; 390,000 tested, 0.02% active; activity change, negative = inhibition, % (no concentration beside the values); Q9GZU1; TRPML1-inducible cells, Ca2+ dye fluorescence, FDSS; hits give low values; inhibition of EC80 agonist-evoked calcium signal; in the data active = activity change below about -50%; inconclusive = between about -30% and that limit;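 note: stimulus is agonist 54-4 at its EC80 concentration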
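Calcium fluorescence in TRPML1-DL cells induced overnight with Tet: a 110 s read after compound pin addition, then a 110 s antagonist read after challenge with 54-4 at 4 uM final (EC80).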
TSG101-PTAP inh – blocks PTAP/TSG101 interaction to inhibit HIV-1 budding; Potency, µM (titrated, usually from 115 µM), usual class: inhibitors; Q99816; Fluorescence polarization, FITC-PTAP peptide / Tsg101 binding; AID 493005; 340,000 tested, under 10 active; active = well fitted inhibition curve with a large enough effect in the main read-out, with a control signal flat, not every such curve was filed as active; inconclusive = small, poorly fitted or top-dose-only effect, or effect the other way, or a change in a side signal; inactive = no such curve, though single readings can be large or run the other way
Target sequence (Q99816 whole entry, looked up): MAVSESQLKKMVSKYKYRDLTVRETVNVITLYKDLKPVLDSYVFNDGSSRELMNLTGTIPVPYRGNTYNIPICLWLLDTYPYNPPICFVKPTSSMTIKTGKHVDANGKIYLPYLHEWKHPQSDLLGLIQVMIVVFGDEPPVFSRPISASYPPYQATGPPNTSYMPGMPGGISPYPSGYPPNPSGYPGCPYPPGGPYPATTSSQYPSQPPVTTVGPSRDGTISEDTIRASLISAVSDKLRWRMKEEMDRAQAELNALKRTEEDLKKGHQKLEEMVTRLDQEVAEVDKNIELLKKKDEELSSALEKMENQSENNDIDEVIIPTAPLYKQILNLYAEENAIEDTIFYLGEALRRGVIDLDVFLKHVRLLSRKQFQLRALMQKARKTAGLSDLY
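Steps: Tsg101 binding domain dispensed (10 uM final), compounds pinned in DMSO, FITC-labeled PTAP-motif peptide added (50 nM final); after 20 min binding at room temperature, polarization measured.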
BRCA1 expr up – increases BRCA1 expression; MCF7-BRCA1-FFLuc reporter, luminescence, 48 h; response scale: scaled: vehicle 0%, 10 µM genistein 100%; Potency, µM (titrated, usually from 46.1 µM), actives largely listed as activators; 380,000 tested, 1.1% active; AID 624202; active = well fitted activation curve with a large enough effect; inconclusive = small, poorly fitted or top-dose-only effect; inactive = no such curve, though single readings can be large or run the other way; note: nearly all actives have a fitted effect of over 80% in size
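MCF7 cells carrying a BRCA1-firefly luciferase reporter (2000 cells/well, phenol-red free MEM) were attached for 2 h at 37 °C, then given compounds for 48 h. Luminescence was read 15 min after luciferase reagent; activity normalized to genistein (10 microM) and DMSO.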
TRPML1 ag – activates the human TRPML1 channel; Q9GZU1; TRPML1-expressing cells, Ca2+ dye fluorescence, FDSS; activation, % (concentration not given with the values); 410,000 tested, 0.12% active; AID 624414
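Calcium fluorescence on an FDSS kinetic reader gave the read-out. Tet-induced TRPML1-DL cells were plated overnight, dye-loaded (Ca8 with quencher, 45-90 min, room temperature, dark), then read 110 s after compound addition, and again 110 s after 4uM final 54-4 (EC80).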
PKM2 activator – increases activity of human pyruvate kinase M2 | purified PKM2, Kinase-Glo ATP luminescence, activation; response scale: 0% is enzyme alone, no compound | Potency, µM (highest dose often 57.5 µM), usual class: activators | 260,000 tested, 0.34% active | AID 1631; active = well fitted activation curve with a large enough effect; inconclusive = small, poorly fitted or top-dose-only effect; inactive = no such curve, though single readings can be large or run the other way; note: nearly all actives have a fitted effect of over 55% in size
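Kinase-Glo luminescence reports ATP generated from ADP (0.1 mM) and PEP (0.5 mM) by purified hPK-M2 after 1 h at room temperature, pH 7.2 imidazole buffer; intermediate enzyme activity allows detecting inhibitors and activators.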
Numbers stand for hits; – = inactive; ? = inconclusive; · = no result given; [ ] = remark or other dose. Cut-off read from the data, not from the text of the source, unless noted: active = activation above about 50%; inconclusive = mostly about 30% to 49%; inactive = weaker than that.

SMILES	IL2 activator	TRPML1 blocker	TSG101-PTAP inh	BRCA1 expr up	TRPML1 ag	PKM2 activator
Cc1ccccc1NC(=O)Nc1ccc2c(c1)OCO2	–	–	–	5.62µM	–	–
COc1ccc(N=C2S/C(=C\c3cc(C)n(C)c3C)C(=O)N2C)cc1	–	–	–	–	–	–
CCC(CO)Oc1cc(NC(=O)c2ccc(OC)cc2)c2ncn(C(C)C)c2c1 (stereo not given)	–	-57	–	–	–	·
CC(C)C(NC(=O)C1CCCCC1)C(=O)Nc1ccncc1 (stereo not given)	–	–	–	–	–	–
O=C(C[n+]1cccc(Br)c1)c1ccc(I)cc1	·	·	·	·	–	·
Cc1cc(C(=O)NCc2cccs2)c(C)o1	–	–	–	–	–	–
CC(C)(C)C1CCSC2=NCCC[C@]2(c2ccccc2)C1 (stereo not given in full)	–	·	·	–	–	·
O=C(Nc1ccon1)c1sc2cc(F)ccc2c1Cl	–	–	–	–	–	–
OCCN=c1cc(-c2ccccc2)oc2ccc(Cl)cc12	–	–	–	–	–	–
CS(=O)(=O)N(CC(=O)Nc1ccc2c(c1)OCO2)c1ccccc1	–	–	–	–	–	–
COc1ccc(S(=O)(=O)N2CCc3cc4c(cc3C2C)OCCCO4)cc1 (stereo not given)	–	-51	–	–	–	·
COc1cc(C(=O)Nc2ccc3c(c2)OCCO3)ccc1OC(F)F	–	–	–	11.2µM	–	–
O=C(Nc1ccccc1-c1nc2ccccc2[nH]1)c1ccc(N2C(=O)CCC2=O)cc1	111.4	–	–	–	–	–
Cc1ccc(CNCc2cn[nH]c2-c2ccc(C)cc2)cc1	·	·	·	–	–	·
CCOC=C1SC(=S)N(c2ccccc2OC)C1=O	–	–	·	–	–	·
COC(=O)c1c(-c2cccnc2)csc1NC(=O)c1ccc2c(c1)OCO2	–	–	–	2.2µM	–	–
N/C(=N\OC(=O)c1ccccc1Cl)c1ccc(Cl)cc1	–	–	–	–	–	–
COc1ccc(C(=O)N2CCC(n3c(C)nc4cc(F)ccc43)CC2)cc1	–	–	–	–	–	11µM
Clc1ccc(CSc2ccc(-c3ccco3)nn2)cc1	–	–	–	13µM	–	–
O=c1cc(-c2cccs2)oc2ccc(Cl)cc12	–	–	–	–	–	–
CC(=O)N1CCc2cc(S(=O)(=O)NCCC(=O)Nc3ccc4c(c3)OCCO4)ccc21	–	–	–	11.2µM	–	–
Cc1ccc(CNC(=O)c2ccc3c(O)c(S(=O)(=O)c4ccc(Cl)cc4)c(=O)[nH]c3c2)cc1	·	–	·	·	–	·
COC(=O)c1ccc(Cl)cc1N(Cc1c(F)cccc1Cl)S(C)(=O)=O	–	–	–	–	108	–
COCCCNC(=O)COc1ccc(Br)cc1Cl	–	–	–	13µM	–	–
C/C(N)=C(/C#N)C(=O)COC(=O)c1cc(C)n(-c2ccc(F)cc2)c1C	–	–	–	8.9µM	–	–
SMILES	IL2 activator	TRPML1 blocker	TSG101-PTAP inh	BRCA1 expr up	TRPML1 ag	PKM2 activator
CCCCOC(=O)c1ccc(NC(=O)c2cnc3ccc(C)cn3c2=O)cc1	·	–	·	·	–	·
COc1ccc(S(=O)(=O)Nc2ccc(F)c(Cl)c2)cc1OC	–	–	–	–	–	16µM
Cc1ccc(-c2cc(C(=O)Nc3cc(C)ccc3O)no2)cc1	–	–	–	1.12µM	–	–
Cc1ccc(-c2cc(N)n(-c3ccc(C)cc3)n2)cc1	–	–	–	10µM	–	–
Cn1ccnc1SCC(=O)c1ccc2ccccc2c1	–	–	–	6.3µM	–	–
CC(C)(C)n1ncc2c(=O)n(Cc3ccc(F)c(C(F)(F)F)c3)cnc21	·	–	·	·	–	·
O=C(c1ccccc1)C(c1ccccc1)[n+]1csc2ccccc21 (stereo not given)	·	·	·	·	–	·
O=C(CSC(=S)N1CCCCC1)c1ccccc1	–	–	–	–	–	–
c1ccc(Nc2nc(NCc3ccco3)c3ccccc3n2)cc1	–	–	–	–	–	–
Cc1ccc(Sc2cnc3ccccc3n2)cc1	–	–	–	7.1µM	–	–
CC(C)Sc1ncnc2c1oc1ccccc12	–	–	–	–	–	–
CCCCCCc1cc2cc(-c3cn4c(n3)sc3cc(OC)ccc34)c(=O)oc2cc1O	·	-71	·	·	–	·
Clc1ccccc1CSc1nnc(C2CCNCC2)o1	·	–	·	·	–	·
C[C@@H](Nc1nc(Cl)nc2nc[nH]c12)c1ccccc1	·	·	·	–	–	·
Cc1nc2cc(NC(=O)NCc3ccco3)ccc2n1C	–	–	–	11.2µM	–	–
COC(=O)c1ccc(CN(c2ccccc2Cl)S(C)(=O)=O)cc1	–	–	–	–	–	–
CCNC(=O)COc1ccc(Br)cc1Cl	–	–	–	–	–	–
CCOC(=O)c1sc(N)c(C(=O)Nc2ccccc2)c1C	–	–	–	13µM	–	–
COc1cccc(NC(=O)c2sc3nc4n(c(=O)c3c2C)CCC4)c1	–	–	–	10µM	–	·
O=C(Nc1cc(Br)ccc1O)c1cc(-c2ccc3c(c2)OCO3)on1	–	–	–	1.41µM	–	–
COC(=O)c1cccc(CN2C(=O)C(C)Sc3ccc(C)cc32)c1 (stereo not given)	–	·	·	–	–	·
Cn1nc(C(C)(C)C)c(NC(=O)c2cccs2)c1C(C)(C)C	–	–	–	–	78	–
Cc1cccc(COc2ccc(-c3cc(C(F)(F)F)n4nc(C)cc4n3)cc2)c1	·	–	·	–	–	·
NC(=O)C1CCN(c2nc(-c3cccc(Cl)c3)cs2)CC1	–	·	–	3.98µM	·	·
COC(=O)c1ccccc1-c1ccc(/C=N/NC(=O)c2cc3ccccc3o2)o1	–	–	–	–	–	–
O=C(Nc1cccc([N+](=O)[O-])c1)c1ccc2c(c1)OCCO2	–	–	–	13µM	–	–
COc1cccc(NC2=CC(c3ccc(C(C)C)cc3)N(c3cccc(OC)c3)C2=O)c1 (stereo not given)	·	–	·	·	–	·
Cc1cc(C)nc(NC(=O)/C=C/c2ccccc2Cl)c1	–	–	–	3.2µM	–	–
CC1CCCC(C)N1C(=O)c1cc(-c2cccs2)on1 (stereo not given)	–	–	·	16µM	–	–
O=C(NNC(=O)c1ccccc1Cl)c1ccc2c(c1)OCCO2	–	–	–	7.1µM	–	·

Screens (PubChem BioAssay)
